Source: PubChem BioAssay AID1259423 (Fisher Drug Discovery Resource Center, 2018)
Where “and” joins values, the source holds several entries; their conditions need not be identical. Identical values can stand only once. Hit rate of the full screen: of about 270,000 compounds, about 410 (0.15%) were called active. This is one part of a sample in which actives are shown more often than they occur. No stated cut-off is given here; in the data, active means activation above about 40%; inactive means the rest, inconclusive results apart.

System: Aedes aegypti neuropeptide Y-like receptor 7 (NPYLR7)
Test: agonists of mosquito NPYLR7 receptor, primary screen, cell-based, Aedes aegypti, calcium fluorescence, mosquito biting behavior (AID 1259423);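 further: 0% = vehicle and 100% = reference agonist at the receptor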
Settings: HEK293T NPYLR7/Galpha15, GCaMP6s calcium fluorescence, at 10 µM, stronger effect = higher value
[1] = measured here: Max-Min RFU normalised activation

SMILES	activation	activation [1]
O=C(c1ccco1)N(Cc1cccc(Cl)c1)CC1CC(c2ccccc2F)=NO1 (centres undefined)	-2.38% (inactive)	16.5%
CON(C)C(=O)c1cccc(CN2CCS(=O)(=O)CC2)c1	7.7% (inactive)	4.38%
COC(=O)C1=C(NC(=O)CSCc2ccccc2)CCS1	-1% (inactive)	-1.58%
Cc1ccc(CN(Cc2ccc(F)cc2)C(=O)CNCCN2CCOCC2)s1	56.1% (active)	58%
Cc1ccccc1-c1noc(CN2CCN(C(=O)c3cc(C4CC4)[nH]n3)CC2)n1	0.903% (inactive)	0.506%
O=C(Nc1ccc(N2CCC(Cc3ccccc3)CC2)c(C(=O)NCc2ccc(F)cc2)c1)c1cccc([N+](=O)[O-])c1	-3.24% (inactive)	7.02%
CNC(=O)NC(=O)C(C)Sc1nnc(-c2ccco2)n1CCC(N)=O (centres undefined)	1.74% (inactive)	5.62%
CC[C@H]1CN(Cc2cc(Cl)cc(OC)c2OC)CC[C@@]1(C)O	-5.14% (inactive)	-11.2%
N#CC1C(=N)SC(=N)C(C#N)C1c1cccc(O)c1 (centres undefined)	51% (active)	53%
COc1cc(C=C2C=c3c(O)cccc3=C2O)cc(Cl)c1O	203% (active)	183%
CCC1CCCCN1C(=O)CSc1c(C)[nH]c2ccccc12 (centres undefined)	-1.59% (inactive)	-2.64%
CN(C)CC1(O)CCCN(C(=O)c2ccc(N3CCCC3=O)cc2)C1 (centres undefined)	-3.42% (inactive)	-7.14%
CCN1CCN(CC(O)COc2ccc(CN3CCc4ccccc4C3)cc2OC)CC1 (centres undefined)	3.88% (inactive)	3.04%
COc1ccc(OCC(O)CN(Cc2cccn2C)CC2CCCO2)cc1 (centres undefined)	18.8% (inactive)	19.6%
CCCCNC(=O)c1c(C)c(C(=O)OCC)n(C)c1C	-1.79% (inactive)	26.8%
Cc1cc2nc3c(=O)[nH]c(=O)nc-3n(C[C@H](O)[C@H](O)[C@H](O)CO)c2cc1C	71.4% (active)	64.2%
Cc1nn(C)cc1N1C(=O)c2cccc3c([N+](=O)[O-])ccc(c23)C1=O	-4.56% (inactive)	-14.9%
CC1CNC(=O)CCN1Cc1ccc2cccc(Cl)c2n1 (centres undefined)	8.75% (inactive)	6.16%
COc1ccc(CC(=O)OCc2ccc(COC(=O)Cc3ccc(OC)c(OC)c3)cc2)cc1OC	-2.95% (inactive)	-6.45%
COc1ccc(-c2nc(NC(=O)C3CCCC3)sc2C)cc1	-2.08% (inactive)	2.65%
Cc1ccc(CNc2oc(-c3ccc(S(=O)(=O)N(C)Cc4ccccc4)cc3)nc2C#N)cc1	-0.355% (inactive)	4.09%
CC(C)c1ccc(C2CC(c3ccccc3)=Nc3ncnn32)cc1 (centres undefined)	4.24% (inactive)	2.65%
O=C(Cc1cnn(-c2ccccc2)n1)N1CCCCCCC1	10.9% (inactive)	7.94%

SMILES	activation	activation [1]
Cc1nc2ccccc2c(=O)n1N=Cc1ccc(OCc2ccccc2)cc1	-6.32% (inactive)	-12.4%
N#C/C(=C/c1cn(-c2ccccc2)nc1-c1ccco1)c1nc2ccccc2c(=O)[nH]1	11.8% (inactive)	10.5%
CCCc1nc(N2CCCN(c3ncccn3)CC2)c2cnn(C)c2n1	-2.57% (inactive)	-6.77%
Cn1nc(C(F)(F)F)cc1C(=O)N1CCCC(O)(CO)CC1 (centres undefined)	3.25% (inactive)	1.85%
CCc1cc(=O)[nH]c(-n2nc(C)cc2NC(=O)C2c3ccccc3Oc3ccccc32)n1	10.2% (inactive)	5.92%
CSc1[s+]sc2c1-c1ccc(C)cc1NC2(C)C	-1.46% (inactive)	5.63%
COc1ccccc1CNC1CC2CCC1(C)C2(C)C (centres undefined)	7.42% (inactive)	2.21%
COc1ccc(CC(=O)N(Cc2nc3cc(Cl)ccc3o2)C2CCCC2)cc1OC	4.51% (inactive)	-5.03%
CC(C)OCCCNC(=O)c1ccc(-c2cccc(C(F)(F)F)c2)s1	-2.79% (inactive)	5.92%
Cc1csc(=O)n1CCC(=O)OC(C)C(N)=O (centres undefined)	1.77% (inactive)	0.428%
COCc1c(Br)c(C)nc(OCC(=O)N/N=C\c2cc(Br)c(OCc3ccc(Cl)cc3)c(OC)c2)c1C#N	25.2% (inactive)	27.7%
COc1cc(OC)c(OC)cc1/C=C1/SC(=S)NC1=O	-3.39% (inactive)	-7.58%
Cc1ccc(C2(c3noc(CN(C)Cc4ccc5ccccc5n4)n3)CCCC2)cc1	32.2% (inactive) and 4.89% (inactive)	24.1% and 13.2%
Cc1ccc(CN(CCN2CCOCC2)CC(O)c2ccccc2)s1 (centres undefined)	1.67% (inactive)	15.8%
O=[N+]([O-])c1c(Nc2ccccc2)[nH]c2ccccc12	15.3% (inactive)	12.9%
N#Cc1cc(Cl)c(Cl)cc1C#N	9.21% (inactive)	8.51%
O=C(NC1C=CS(=O)(=O)C1)c1cccc2ccnn12 (centres undefined)	22.3% (inactive)	9.91%
O=C1NC(c2ccc3c(c2)OCO3)C(C(=O)c2ccccc2)C(O)(C(F)(F)F)N1 (centres undefined)	42.8% (active)	72%
CCCCN(C)C(=O)c1cnn(-c2ccccc2)c1	0.0336% (inactive)	-1.33%
Cc1csc(N(C)C(=O)c2cc(N3CCNC3=O)ccc2F)n1	-7.45% (inactive)	-7.61%
CC1(C)SC2C(NC(=O)COc3ccccc3)C(=O)N2C1C(=O)O (centres undefined)	-1.02% (inactive)	-6.97%
O=C(NCCCNC(=O)[C@H]1CCCN1C(=O)COc1ccc(Cl)cc1)c1ccc(F)cc1	-0.263% (inactive)	6.73%
CC1CN(c2ccc(/C=C(\C#N)c3nc4ccccc4[nH]3)o2)CC(C)O1 (centres undefined)	81.4% (active)	110%

SMILES	activation	activation [1]
CCc1cccc2sc(N(Cc3ccccn3)C(=O)c3cccc(S(=O)(=O)CC)c3)nc12	1.88% (inactive)	-3.52%
CCOc1ccc(N2CC(NC(=O)Nc3ncccc3C)CC2=O)cc1 (centres undefined)	2.56% (inactive)	-0.89%
Clc1ccc(-c2noc3c2CN(CCn2cc(Cl)cn2)CC3)cc1	74.9% (active)	54.3%
Cc1ccc(CCC(=O)N2CCOC3(CNCCOC3)C2)cc1C (centres undefined)	5.94% (inactive)	6.1%
CCc1ccc(C2C(C#N)C(=N)SC(=N)C2C#N)cc1 (centres undefined)	0.645% (inactive)	-2.49%
Nc1c(Oc2ccccc2)cc(Nc2ccccc2)c2c1C(=O)c1ccccc1C2=O	-6.94% (inactive)	-5.96%
CC1CCN(C(=O)C(C)Nc2ccc3c(c2)OCO3)CC1 (centres undefined)	3.12% (inactive)	1.09%
COc1ccc(C2SCCN2C(=O)c2cc3cc(Br)ccc3oc2=O)cc1 (centres undefined)	1.99% (inactive)	-4.59%
O=C1CCC(C(=O)N(Cc2ccc(F)cc2)C2CC2)=NN1c1ccccc1	2.48% (inactive)	1.4%
COc1ccc(C)c2sc(N(Cc3ccccc3)C(=O)c3ccc([N+](=O)[O-])o3)nc12	3.04% (inactive)	0.795%
COc1ccc(C(=O)Nc2cc(C(F)(F)F)ccc2Cl)cc1[N+](=O)[O-]	1.83% (inactive)	0.579%
COCCNCC(=O)N(Cc1ccccc1)Cc1ccc(C)s1	-5.15% (inactive)	-13.2%
NC(=O)[C@@H]1CN2CCN(C(=O)c3ccco3)C[C@@H]2[C@H]1c1ccccc1	2.73% (inactive)	0.0894%
COc1ccc(CN(CC(O)COCC(C)C)CC2CCCO2)cc1OC (centres undefined)	1.65% (inactive)	13.2%
Clc1cccc2ccc(CN3CCn4cncc4C3)nc12	133% (active)	113%
c1csc(-c2nc(CSc3nnc(-c4cccs4)n3C3CC3)co2)c1	-0.388% (inactive)	7.96%
COc1ccc(C(=O)C=Cc2ccc(F)c(F)c2)cc1F	2.38% (inactive)	-4.33%
CC(C)CNC(=O)c1ccc2c(=O)n(Cc3ccccc3)c3nn(CC(N)=O)c(=O)n3c2c1	2.33% (inactive)	-0.424%
c1ccc2c(-c3noc4c3CN(CC3CCCO3)CC4)cccc2c1 (centres undefined)	14.2% (inactive)	6.24%
CN(Cc1ncc[nH]1)C1CCN(c2ccc3c(c2)OCO3)CC1	-10.3% (inactive)	-10.5%
Fc1ccccc1-c1noc2c1CN(Cc1cccn1-c1ncccn1)CC2	8.24% (inactive)	5.36%
